# Measured values published in publication PMC8384837, “Expanding the binding specificity for RNA recognition by a PUF domain”.
# What was measured:
# Experiment in all cases: yeast three-hybrid, YBZ-1, SC-Leu-His + 0.5 mM 3-AT, 4 days
# Details in all cases: tags: N-Gal4 AD-HA kept; label: inside an RPR1-promoter hybrid RNA with tandem MS2 sites; ssRNA
# PUM1 PUF domain R1-KER = PUM1 PUF domain R1-KER (Homo sapiens, UniProt Q14671 828-1176, S863K;R864E;Q867R)
# How it was run: (§1)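 Repeat regions from input (SC-Leu) and selection (SC-Leu-His + 0.5 mM 3-AT) plates were PCR-amplified and Illumina-sequenced after four days of growth. The cells were strain YBZ-1 with a LexA–MS2 coat fusion and a HIS3 reporter, co-expressing Pumilio-1 PUF domain libraries and matching RNA elements from a centromeric plasmid. The interaction score is the log change in variant frequency from input to selection, taken in log2 with a pseudocount of 1 for absent variants.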
# PUM1 PUF domain R1-RKS = PUM1 PUF domain R1-RKS (Homo sapiens, UniProt Q14671 828-1176, S863R;R864K;Q867S)
# How it was run: as §1
# PUM1 PUF domain R3-ARL = PUM1 PUF domain R3-ARL (Homo sapiens, UniProt Q14671 828-1176, C935A;Q939L)
# How it was run: as §1
# PUM1 PUF domain R6-IFL = target: T1, PUM1 PUF domain R6-IFL (Homo sapiens, UniProt Q14671 828-1176, N1043I;Y1044F;Q1047L)
# T1 sequence: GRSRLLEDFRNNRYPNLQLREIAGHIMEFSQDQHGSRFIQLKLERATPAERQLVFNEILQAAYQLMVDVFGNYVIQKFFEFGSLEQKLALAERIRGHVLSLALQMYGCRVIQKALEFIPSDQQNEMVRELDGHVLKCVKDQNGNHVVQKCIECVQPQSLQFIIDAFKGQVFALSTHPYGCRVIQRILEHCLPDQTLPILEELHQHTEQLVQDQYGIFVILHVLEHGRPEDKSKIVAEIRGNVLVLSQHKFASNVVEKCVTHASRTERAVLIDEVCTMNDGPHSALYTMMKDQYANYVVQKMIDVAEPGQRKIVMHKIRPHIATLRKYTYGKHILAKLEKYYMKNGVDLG
# How it was run: as §1
# PUM1 PUF domain R7-IMR = PUM1 PUF domain R7-IMR (Homo sapiens, UniProt Q14671 828-1176, S1079I;N1080M;E1083R)
# How it was run: as §1
# PUM1 PUF domain R7-RRY = PUM1 PUF domain R7-RRY (Homo sapiens, UniProt Q14671 828-1176, S1079R;N1080R;E1083Y)
# How it was run: as §1
# PUM1 PUF domain R5-FRQ = PUM1 PUF domain R5-FRQ (Homo sapiens, UniProt Q14671 828-1176, C1007F)
# How it was run: as §1
# PUM1 PUF domain R8-KKF = PUM1 PUF domain R8-KKF (Homo sapiens, UniProt Q14671 828-1176, N1122K;Y1123K;Q1126F)
# How it was run: as §1
# PUM1 PUF domain R8-CHR = PUM1 PUF domain R8-CHR (Homo sapiens, UniProt Q14671 828-1176, N1122C;Y1123H;Q1126R)
# How it was run: as §1
# PUM1 PUF domain R4-SMV = PUM1 PUF domain R4-SMV (Homo sapiens, UniProt Q14671 828-1176, N971S;H972M;Q975V)
# How it was run: as §1
# PUM1 PUF domain R1-RQN = PUM1 PUF domain R1-RQN (Homo sapiens, UniProt Q14671 828-1176, S863R;R864Q;Q867N)
# How it was run: as §1
# Sequence of PUM1 PUF domain R4-SMV (Q14671 828-1176 N971S/H972M/Q975V): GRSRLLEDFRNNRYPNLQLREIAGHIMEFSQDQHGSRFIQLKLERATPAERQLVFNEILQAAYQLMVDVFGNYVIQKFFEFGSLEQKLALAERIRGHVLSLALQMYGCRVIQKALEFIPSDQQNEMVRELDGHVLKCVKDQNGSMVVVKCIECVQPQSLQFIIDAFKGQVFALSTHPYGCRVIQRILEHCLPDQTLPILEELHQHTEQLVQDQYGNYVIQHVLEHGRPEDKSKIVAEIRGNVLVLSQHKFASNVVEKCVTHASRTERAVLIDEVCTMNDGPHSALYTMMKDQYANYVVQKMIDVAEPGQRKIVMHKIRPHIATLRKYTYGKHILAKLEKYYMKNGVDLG
sequence,measurement,setting,value
GGCUAGAACUAGUGGAUCCCCCGGCGCCCGGCGGCUCGAGCCCGGGUAAGUGUAAAUUGUCUGCAUGCCGCCGGGCGCCAUGCCUGCAGGUCGACUCUAGAAAACAUG,binding signal,PUM1 PUF domain R1-KER,3.72 log2 enrichment (interaction score)
same,binding signal,PUM1 PUF domain R1-RKS,4.69 log2 enrichment (interaction score)
GGCUAGAACUAGUGGAUCCCCCGGCGCCCGGCGGCUCGAGCCCGGGUAAGUGUAAUUAGUCUGCAUGCCGCCGGGCGCCAUGCCUGCAGGUCGACUCUAGAAAACAUG,binding signal,PUM1 PUF domain R3-ARL,1.22 log2 enrichment (interaction score)
GGCUAGAACUAGUGGAUCCCCCGGCGCCCGGCGGCUCGAGCCCGGGUAAGUGAAAAUAGUCUGCAUGCCGCCGGGCGCCAUGCCUGCAGGUCGACUCUAGAAAACAUG,binding signal,PUM1 PUF domain R6-IFL,7.28 log2 enrichment (interaction score)
GGCUAGAACUAGUGGAUCCCCCGGCGCCCGGCGGCUCGAGCCCGGGUAAGUUUAAAUAGUCUGCAUGCCGCCGGGCGCCAUGCCUGCAGGUCGACUCUAGAAAACAUG,binding signal,PUM1 PUF domain R7-IMR,2.21 log2 enrichment (interaction score)
same,binding signal,PUM1 PUF domain R7-RRY,3.87 log2 enrichment (interaction score)
GGCUAGAACUAGUGGAUCCCCCGGCGCCCGGCGGCUCGAGCCCGGGUAAGUGUCAAUAGUCUGCAUGCCGCCGGGCGCCAUGCCUGCAGGUCGACUCUAGAAAACAUG,binding signal,PUM1 PUF domain R5-FRQ,2.71 log2 enrichment (interaction score)
GGCUAGAACUAGUGGAUCCCCCGGCGCCCGGCGGCUCGAGCCCGGGUAAGCGUAAAUAGUCUGCAUGCCGCCGGGCGCCAUGCCUGCAGGUCGACUCUAGAAAACAUG,binding signal,PUM1 PUF domain R8-KKF,3 log2 enrichment (interaction score)
same,binding signal,PUM1 PUF domain R8-CHR,4.19 log2 enrichment (interaction score)
GGCUAGAACUAGUGGAUCCCCCGGCGCCCGGCGGCUCGAGCCCGGGUAAGUGUAUAUAGUCUGCAUGCCGCCGGGCGCCAUGCCUGCAGGUCGACUCUAGAAAACAUG,binding signal,PUM1 PUF domain R4-SMV,2.15 log2 enrichment (interaction score)
GGCUAGAACUAGUGGAUCCCCCGGCGCCCGGCGGCUCGAGCCCGGGUAAGUGUAAAUCGUCUGCAUGCCGCCGGGCGCCAUGCCUGCAGGUCGACUCUAGAAAACAUG,binding signal,PUM1 PUF domain R1-RQN,4.56 log2 enrichment (interaction score)
